Laboratory results taken from the supplement of paper PMC12067093, “Discovery and optimisation of a covalent ligand for TRIM25 and its application to targeted protein ubiquitination” (Chemical Science, 2025).
Of roughly 21,000 targets only a part is listed; those with the largest changes were picked by preference.

Compound: CC1Cc2ccccc2N1C(=O)C1CCCN(C1)C(=O)CCl (mixture of isomers) [TRIM25 ligand 11 (diastereomer mixture)]
Experiment: probe-labelled cysteine peptide fold change vs DMSO (competition) (log2 fold change); higher = less target engagement (more negative = stronger competition)
Settings: THP-1, incubation time: 4 h
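Note: competitive chemoproteomic profiling in live THP-1 cells with an iodoacetamide desthiobiotin (IA-DTB) probe, comparing probe-labelled peptide intensities in compound-treated cells against DMSO-treated controls.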

RSBN1_Q5VWQ0_282_EVQTVCAGLTR (UniProt Q5VWQ0)
probe-labelled cysteine peptide fold change (10 µM): 0.00457
probe-labelled cysteine peptide fold change (50 µM): -0.119

SRD5A3_Q9H8P0_238_AGVVIHCNHR (UniProt Q9H8P0)
probe-labelled cysteine peptide fold change (10 µM): 0.00183
probe-labelled cysteine peptide fold change (50 µM): -0.036

RUVBL1_Q9Y265_94_VPFCPMVGSEVYSTEIK (UniProt Q9Y265)
probe-labelled cysteine peptide fold change (10 µM): 0.0537
probe-labelled cysteine peptide fold change (50 µM): -0.0791

SORBS3_O60504_482_GEHICLIR (UniProt O60504)
probe-labelled cysteine peptide fold change (10 µM): 0.12
probe-labelled cysteine peptide fold change (50 µM): 0.166

SLC7A6OS_Q96CW6_62_AAENNVFHLVATVCSQEEPVQPLLR (UniProt Q96CW6)
probe-labelled cysteine peptide fold change (10 µM): -0.0977
probe-labelled cysteine peptide fold change (50 µM): -0.671

RPS2_P15880_222_KLLMMAGIDDCYTSAR (UniProt P15880)
probe-labelled cysteine peptide fold change (10 µM): -0.59
probe-labelled cysteine peptide fold change (50 µM): -0.607

SCFD2_Q8WU76_507_ALAQVFCEESGLSPLLQK (UniProt Q8WU76)
probe-labelled cysteine peptide fold change (10 µM): 0.0961
probe-labelled cysteine peptide fold change (50 µM): 0.0426

SH3GLB1_Q9Y371_304_ECSGSR (UniProt Q9Y371)
probe-labelled cysteine peptide fold change (10 µM): -0.137
probe-labelled cysteine peptide fold change (50 µM): 0.575

RPP40_O75818_49_VSFLIPECGILSEELK (UniProt O75818)
probe-labelled cysteine peptide fold change (10 µM): 0.101
probe-labelled cysteine peptide fold change (50 µM): 0.161

SASS6_Q6UVJ0_94_FIDLLQQCTQEHAK (UniProt Q6UVJ0)
probe-labelled cysteine peptide fold change (10 µM): 0.0471
probe-labelled cysteine peptide fold change (50 µM): 0.0533

SLFN11_Q7Z7L1_322_VNPFCCAVFSEAPNSWIVEDK (UniProt Q7Z7L1)
Chain of UniProt Q7Z7L1 (Q7Z7L1 whole entry, looked up): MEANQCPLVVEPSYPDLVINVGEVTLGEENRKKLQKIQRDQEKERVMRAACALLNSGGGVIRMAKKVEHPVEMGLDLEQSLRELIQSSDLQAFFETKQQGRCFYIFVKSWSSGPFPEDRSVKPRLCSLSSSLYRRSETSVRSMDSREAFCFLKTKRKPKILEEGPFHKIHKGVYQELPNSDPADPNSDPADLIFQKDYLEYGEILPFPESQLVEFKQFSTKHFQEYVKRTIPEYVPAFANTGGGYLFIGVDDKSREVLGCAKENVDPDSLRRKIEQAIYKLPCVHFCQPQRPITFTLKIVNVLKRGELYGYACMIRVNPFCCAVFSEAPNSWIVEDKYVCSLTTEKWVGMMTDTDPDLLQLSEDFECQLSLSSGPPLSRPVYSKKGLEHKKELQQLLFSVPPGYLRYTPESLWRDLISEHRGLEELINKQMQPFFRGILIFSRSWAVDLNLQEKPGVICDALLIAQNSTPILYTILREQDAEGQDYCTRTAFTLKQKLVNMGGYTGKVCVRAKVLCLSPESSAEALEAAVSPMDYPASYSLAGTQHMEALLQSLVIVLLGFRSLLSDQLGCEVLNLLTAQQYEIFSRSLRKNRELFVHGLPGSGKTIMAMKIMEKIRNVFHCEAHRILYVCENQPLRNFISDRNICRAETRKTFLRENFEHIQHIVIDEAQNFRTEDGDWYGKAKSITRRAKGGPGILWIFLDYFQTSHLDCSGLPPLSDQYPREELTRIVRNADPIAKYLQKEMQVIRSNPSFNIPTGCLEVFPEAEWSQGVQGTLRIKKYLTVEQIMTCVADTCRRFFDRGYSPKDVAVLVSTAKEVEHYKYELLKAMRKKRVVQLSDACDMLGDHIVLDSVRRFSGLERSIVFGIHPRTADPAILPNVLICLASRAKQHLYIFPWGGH
probe-labelled cysteine peptide fold change (10 µM): 0.661
probe-labelled cysteine peptide fold change (50 µM): 0.447

RPS6KA1_Q15418_432_ETIGVGSYSECKR (UniProt Q15418)
Chain of UniProt Q15418 (Q15418 whole entry, looked up): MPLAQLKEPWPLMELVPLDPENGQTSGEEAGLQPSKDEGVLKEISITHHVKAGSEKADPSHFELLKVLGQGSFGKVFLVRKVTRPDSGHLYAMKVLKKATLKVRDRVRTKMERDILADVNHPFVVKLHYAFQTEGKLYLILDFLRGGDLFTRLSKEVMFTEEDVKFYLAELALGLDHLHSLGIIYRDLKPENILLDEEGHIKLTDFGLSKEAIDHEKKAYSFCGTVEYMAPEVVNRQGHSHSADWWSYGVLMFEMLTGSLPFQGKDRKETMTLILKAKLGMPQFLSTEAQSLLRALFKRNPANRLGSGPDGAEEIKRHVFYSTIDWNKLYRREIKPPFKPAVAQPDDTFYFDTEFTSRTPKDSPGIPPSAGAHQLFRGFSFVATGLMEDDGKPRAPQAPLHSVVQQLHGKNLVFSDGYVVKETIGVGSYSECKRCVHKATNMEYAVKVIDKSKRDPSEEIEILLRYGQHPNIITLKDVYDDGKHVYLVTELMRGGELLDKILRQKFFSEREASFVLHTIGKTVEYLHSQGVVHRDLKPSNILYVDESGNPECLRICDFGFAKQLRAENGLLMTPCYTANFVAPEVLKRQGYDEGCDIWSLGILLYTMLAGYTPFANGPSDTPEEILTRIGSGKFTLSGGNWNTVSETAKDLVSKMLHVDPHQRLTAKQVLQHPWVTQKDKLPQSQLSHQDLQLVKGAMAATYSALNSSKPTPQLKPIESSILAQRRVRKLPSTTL
probe-labelled cysteine peptide fold change (10 µM): 0.185
probe-labelled cysteine peptide fold change (50 µM): -0.833

RSPRY1_Q96DX4_190_LTEILNLNGEVACQDSSHPAK (UniProt Q96DX4)
probe-labelled cysteine peptide fold change (10 µM): -0.258
probe-labelled cysteine peptide fold change (50 µM): -0.129

SLPI_P03973_51+57_YKKPECQSDWQCPGK (UniProt P03973)
probe-labelled cysteine peptide fold change (10 µM): -0.301
probe-labelled cysteine peptide fold change (50 µM): -0.883

SATB2_Q9UPW6_159_IQLQSCSK (UniProt Q9UPW6)
probe-labelled cysteine peptide fold change (10 µM): 0.071
probe-labelled cysteine peptide fold change (50 µM): -0.00125

SERPINF2_P08697_152_LCQDLGPGAFR (UniProt P08697)
probe-labelled cysteine peptide fold change (10 µM): 0.591
probe-labelled cysteine peptide fold change (50 µM): 0.7

SNX18_Q96RF0-2_570_CNTISFATLAEIHHFHQIR (UniProt Q96RF0)
probe-labelled cysteine peptide fold change (10 µM): 0.155
probe-labelled cysteine peptide fold change (50 µM): 0.111

SPAG1_Q07617_825_EACAHLLAITAPK (UniProt Q07617)
probe-labelled cysteine peptide fold change (10 µM): -0.0823
probe-labelled cysteine peptide fold change (50 µM): -0.0988

SMU1_Q2TAY7_416_NPEHFVVCNR (UniProt Q2TAY7)
probe-labelled cysteine peptide fold change (10 µM): -0.00322
probe-labelled cysteine peptide fold change (50 µM): 0.0655

SLC25A5_P05141_257_KGTDIMYTGTLDCWR (UniProt P05141)
Chain of UniProt P05141 (P05141 whole entry, looked up): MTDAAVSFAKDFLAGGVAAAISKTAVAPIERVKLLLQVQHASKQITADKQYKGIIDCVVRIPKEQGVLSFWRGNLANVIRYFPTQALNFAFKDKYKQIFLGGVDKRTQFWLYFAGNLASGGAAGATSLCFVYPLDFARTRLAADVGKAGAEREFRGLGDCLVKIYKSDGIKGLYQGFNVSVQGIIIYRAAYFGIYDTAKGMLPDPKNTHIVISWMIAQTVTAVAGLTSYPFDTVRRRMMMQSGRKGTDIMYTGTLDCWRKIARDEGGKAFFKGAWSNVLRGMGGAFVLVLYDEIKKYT
probe-labelled cysteine peptide fold change (10 µM): -0.0817
probe-labelled cysteine peptide fold change (50 µM): -0.062

SETDB1_Q15047_1207_QFYDGEESCYIIDAK (UniProt Q15047)
probe-labelled cysteine peptide fold change (10 µM): -0.0777
probe-labelled cysteine peptide fold change (50 µM): -0.0706

SON_P18583_1551_EMEHNTVCAAGTSPVGEIGEEK (UniProt P18583)
probe-labelled cysteine peptide fold change (10 µM): 0.0276
probe-labelled cysteine peptide fold change (50 µM): -0.264

SLC15A4_Q8N697_269_ILTYSCCSQK (UniProt Q8N697)
probe-labelled cysteine peptide fold change (10 µM): -0.00859
probe-labelled cysteine peptide fold change (50 µM): -0.114

SCAPER_Q9BY12_336_DSLHSCDHPLAEK (UniProt Q9BY12)
probe-labelled cysteine peptide fold change (10 µM): -0.0351
probe-labelled cysteine peptide fold change (50 µM): -0.308

SF1_Q15637_282+292_CGGAGHIASDCK (UniProt Q15637)
Chain of UniProt Q15637 (Q15637 whole entry, looked up): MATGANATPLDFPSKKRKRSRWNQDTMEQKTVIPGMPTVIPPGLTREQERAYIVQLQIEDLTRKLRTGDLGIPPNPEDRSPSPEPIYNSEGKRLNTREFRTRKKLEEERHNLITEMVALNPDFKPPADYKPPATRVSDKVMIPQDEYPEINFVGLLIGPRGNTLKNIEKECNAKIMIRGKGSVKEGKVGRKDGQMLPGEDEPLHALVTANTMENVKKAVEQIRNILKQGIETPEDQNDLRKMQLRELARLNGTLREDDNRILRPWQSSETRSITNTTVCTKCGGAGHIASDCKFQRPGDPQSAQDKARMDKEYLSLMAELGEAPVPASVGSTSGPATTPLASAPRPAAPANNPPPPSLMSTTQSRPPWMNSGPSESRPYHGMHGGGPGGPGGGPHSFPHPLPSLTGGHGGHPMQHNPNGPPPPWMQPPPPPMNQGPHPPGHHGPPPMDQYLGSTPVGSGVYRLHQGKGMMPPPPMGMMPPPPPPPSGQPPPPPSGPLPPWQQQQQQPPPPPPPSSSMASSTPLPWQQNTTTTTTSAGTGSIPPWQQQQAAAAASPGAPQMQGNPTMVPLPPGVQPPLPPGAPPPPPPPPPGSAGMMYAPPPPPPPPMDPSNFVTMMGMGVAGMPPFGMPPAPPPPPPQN
probe-labelled cysteine peptide fold change (10 µM): -0.0927
probe-labelled cysteine peptide fold change (50 µM): -0.0122

SAR1B_Q9Y6B6_102_NYLPAINGIVFLVDCADHER (UniProt Q9Y6B6)
probe-labelled cysteine peptide fold change (10 µM): 0.177
probe-labelled cysteine peptide fold change (50 µM): 0.151

SESN1_Q9Y6P5_286_QLQECRDEEEASQEEMASR (UniProt Q9Y6P5)
Chain of UniProt Q9Y6P5 (Q9Y6P5 whole entry): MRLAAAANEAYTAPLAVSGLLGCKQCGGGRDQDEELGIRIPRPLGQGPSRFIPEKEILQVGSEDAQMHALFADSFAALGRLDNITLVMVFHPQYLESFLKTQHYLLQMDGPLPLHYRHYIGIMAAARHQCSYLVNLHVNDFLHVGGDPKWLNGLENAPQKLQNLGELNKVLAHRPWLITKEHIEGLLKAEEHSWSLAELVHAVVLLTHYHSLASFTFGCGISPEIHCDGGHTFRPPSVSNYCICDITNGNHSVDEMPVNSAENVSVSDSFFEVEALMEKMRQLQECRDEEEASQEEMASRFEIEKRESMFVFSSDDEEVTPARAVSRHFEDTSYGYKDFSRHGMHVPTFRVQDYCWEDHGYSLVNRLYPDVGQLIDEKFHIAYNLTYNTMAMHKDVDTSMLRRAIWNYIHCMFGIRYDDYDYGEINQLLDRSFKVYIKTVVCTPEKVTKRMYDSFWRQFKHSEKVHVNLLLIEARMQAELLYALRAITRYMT
probe-labelled cysteine peptide fold change (10 µM): -0.00479
probe-labelled cysteine peptide fold change (50 µM): -0.0495

RRP8_O43159_451_AQLSGLQLQPCLYK (UniProt O43159)
Chain of UniProt O43159 (O43159 whole entry, looked up): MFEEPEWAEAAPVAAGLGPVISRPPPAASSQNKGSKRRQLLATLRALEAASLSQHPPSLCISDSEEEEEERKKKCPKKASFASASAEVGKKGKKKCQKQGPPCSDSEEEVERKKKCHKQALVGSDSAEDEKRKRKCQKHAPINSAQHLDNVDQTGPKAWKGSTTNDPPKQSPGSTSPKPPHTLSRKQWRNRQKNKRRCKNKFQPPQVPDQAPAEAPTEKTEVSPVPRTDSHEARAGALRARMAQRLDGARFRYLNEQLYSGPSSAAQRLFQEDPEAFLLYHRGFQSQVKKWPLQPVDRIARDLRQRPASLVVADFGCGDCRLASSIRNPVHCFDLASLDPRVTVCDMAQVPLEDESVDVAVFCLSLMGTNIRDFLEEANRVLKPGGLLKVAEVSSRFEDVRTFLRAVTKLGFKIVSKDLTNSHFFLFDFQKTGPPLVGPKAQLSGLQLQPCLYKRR
probe-labelled cysteine peptide fold change (10 µM): 0.0693
probe-labelled cysteine peptide fold change (50 µM): -0.167

SCP2_P22307_115_QLIQGGVAECVLALGFEK (UniProt P22307)
probe-labelled cysteine peptide fold change (10 µM): -2.21
probe-labelled cysteine peptide fold change (50 µM): -2.14

RUFY1_Q96T51_692_VCDSCHTLLLQR (UniProt Q96T51)
Chain of UniProt Q96T51 (Q96T51 whole entry, looked up): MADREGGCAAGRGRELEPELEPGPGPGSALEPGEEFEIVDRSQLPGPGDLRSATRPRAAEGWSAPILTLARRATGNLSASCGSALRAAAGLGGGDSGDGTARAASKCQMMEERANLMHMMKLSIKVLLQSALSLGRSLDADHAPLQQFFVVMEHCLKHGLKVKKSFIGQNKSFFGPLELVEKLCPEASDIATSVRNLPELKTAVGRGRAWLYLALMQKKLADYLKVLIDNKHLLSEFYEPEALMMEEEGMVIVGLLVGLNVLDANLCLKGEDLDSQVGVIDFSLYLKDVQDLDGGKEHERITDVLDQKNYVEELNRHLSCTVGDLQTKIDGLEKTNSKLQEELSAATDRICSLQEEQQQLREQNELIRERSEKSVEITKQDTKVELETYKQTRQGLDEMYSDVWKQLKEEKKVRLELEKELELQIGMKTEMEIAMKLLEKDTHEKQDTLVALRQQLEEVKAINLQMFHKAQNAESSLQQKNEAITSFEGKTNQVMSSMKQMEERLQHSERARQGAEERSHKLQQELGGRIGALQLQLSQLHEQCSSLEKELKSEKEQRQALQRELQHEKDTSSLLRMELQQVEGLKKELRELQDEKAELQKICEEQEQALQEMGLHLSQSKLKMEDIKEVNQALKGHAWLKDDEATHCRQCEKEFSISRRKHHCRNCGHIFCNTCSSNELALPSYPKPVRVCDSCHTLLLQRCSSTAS
probe-labelled cysteine peptide fold change (10 µM): 0.114
probe-labelled cysteine peptide fold change (50 µM): -0.0564

SMARCB1_Q12824_167_TFPLCFDDHDPAVIHENASQPEVLVPIRLDMEIDGQKLR (UniProt Q12824)
Chain of UniProt Q12824 (Q12824 whole entry, looked up): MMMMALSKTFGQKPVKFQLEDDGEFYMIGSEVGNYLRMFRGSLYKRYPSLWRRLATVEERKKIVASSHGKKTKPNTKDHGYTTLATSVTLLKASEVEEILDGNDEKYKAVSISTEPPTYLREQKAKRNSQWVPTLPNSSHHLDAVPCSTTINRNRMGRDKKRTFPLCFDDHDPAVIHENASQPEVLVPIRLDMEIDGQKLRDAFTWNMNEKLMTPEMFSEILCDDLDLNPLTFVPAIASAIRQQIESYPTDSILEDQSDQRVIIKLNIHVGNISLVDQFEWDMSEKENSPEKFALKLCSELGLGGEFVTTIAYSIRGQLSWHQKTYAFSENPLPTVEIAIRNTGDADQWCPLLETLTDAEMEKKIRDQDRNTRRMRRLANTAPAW
probe-labelled cysteine peptide fold change (10 µM): -0.0714
probe-labelled cysteine peptide fold change (50 µM): 0.0299

SCAF11_Q99590_752_QMNENSVTHCSENNMPSSDLADEK (UniProt Q99590)
probe-labelled cysteine peptide fold change (10 µM): 0.00365
probe-labelled cysteine peptide fold change (50 µM): -0.727

RSF1_Q96T23_1311_IETDEEESCDNAHGDANQPAR (UniProt Q96T23)
probe-labelled cysteine peptide fold change (10 µM): 0.0514
probe-labelled cysteine peptide fold change (50 µM): 0.0946

SLC35B1_P78383_119_SCKPIPVMLLGVTLLK (UniProt P78383)
probe-labelled cysteine peptide fold change (10 µM): -0.942
probe-labelled cysteine peptide fold change (50 µM): 0.0401

SLX4_Q8IY92_786_FGVSELVHLCEQVPIATDSEGKPWEEK (UniProt Q8IY92)
probe-labelled cysteine peptide fold change (10 µM): 0.00222
probe-labelled cysteine peptide fold change (50 µM): 0.116

RPP40_O75818_235_DLQCPVLQSSELEGTPEVSCR (UniProt O75818)
probe-labelled cysteine peptide fold change (10 µM): 0.892
probe-labelled cysteine peptide fold change (50 µM): 0.729

SIPA1_Q96FS4_467_AHTPCTPHTTYR (UniProt Q96FS4)
probe-labelled cysteine peptide fold change (10 µM): 0.187
probe-labelled cysteine peptide fold change (50 µM): 0.0943

SETDB1_Q15047_781_RLEECLPTGVYECNKR (UniProt Q15047)
probe-labelled cysteine peptide fold change (10 µM): -0.124
probe-labelled cysteine peptide fold change (50 µM): -0.00361

SORD_Q00796_179_VLVCGAGPIGMVTLLVAK (UniProt Q00796)
Chain of UniProt Q00796 (Q00796 whole entry, looked up): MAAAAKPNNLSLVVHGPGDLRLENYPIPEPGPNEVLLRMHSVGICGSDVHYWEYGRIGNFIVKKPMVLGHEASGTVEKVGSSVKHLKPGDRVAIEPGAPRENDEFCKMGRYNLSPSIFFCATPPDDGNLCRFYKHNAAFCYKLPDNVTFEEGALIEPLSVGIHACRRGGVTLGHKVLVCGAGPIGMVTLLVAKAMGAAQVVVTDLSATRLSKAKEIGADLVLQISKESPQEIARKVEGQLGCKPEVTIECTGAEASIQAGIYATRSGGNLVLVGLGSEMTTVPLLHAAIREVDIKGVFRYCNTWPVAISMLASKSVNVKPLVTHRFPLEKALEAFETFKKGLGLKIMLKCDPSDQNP
probe-labelled cysteine peptide fold change (10 µM): -0.904
probe-labelled cysteine peptide fold change (50 µM): -0.915

SEC23B_Q15437_434_GPCVSENELGVGGTSQWK (UniProt Q15437)
probe-labelled cysteine peptide fold change (10 µM): 0.0914
probe-labelled cysteine peptide fold change (50 µM): 0.096

SMAD4_Q13485_391_GVQLECK (UniProt Q13485)
probe-labelled cysteine peptide fold change (10 µM): 0.0468
probe-labelled cysteine peptide fold change (50 µM): 0.21

SNX27_Q96L92_432+434_TCEGYNEIIFPHCACDSR (UniProt Q96L92)
probe-labelled cysteine peptide fold change (10 µM): 0.835
probe-labelled cysteine peptide fold change (50 µM): 0.695

SEC13_P55735_77_GHEGPVWQVAWAHPMYGNILASCSYDR (UniProt P55735)
probe-labelled cysteine peptide fold change (10 µM): -0.107
probe-labelled cysteine peptide fold change (50 µM): -0.123

SEC23A_Q15436_88_LWACNFCYQR (UniProt Q15436)
probe-labelled cysteine peptide fold change (10 µM): 0.0643
probe-labelled cysteine peptide fold change (50 µM): 0.249

SETD3_Q86TU7_36_CSSPAPGPGK (UniProt Q86TU7)
probe-labelled cysteine peptide fold change (10 µM): -0.0972
probe-labelled cysteine peptide fold change (50 µM): -0.145
